Experimental data taken from the supplement of paper PMC11001985.
Values without a mark were called inactive.

compound: C#CCNC(=O)CCSSCCC(=O)NCCc1ccc(C=O)c(C=O)c1; experiment: lysine labeling ratio R10:1 (500 µM / 50 µM probe), SILAC-ABPP in living cells; higher = lower intrinsic lysine reactivity toward the probe, active = 2 or less; conditions: HeLa; probe concentrations 500 vs 50 µM
Summary of the method: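 SILAC light and heavy living HeLa cells in PBS at room temperature were labelled with 50 µM or 500 µM of an alkyne-tagged, disulfide-linked lysine probe, with forward and reverse label swaps. Mixed lysates were clicked to biotin-azide, trypsin-digested, captured on neutravidin, DTT-released, alkylated and analysed by LC-MS/MS on a TIMS-TOF Pro. R is the filtered median high-probe/low-probe MS1 peptide ratio per lysine, then the median across forward and reverse replicates. Ratios are capped at 20.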

UniProt Q13813, sequence (Q13813 whole entry): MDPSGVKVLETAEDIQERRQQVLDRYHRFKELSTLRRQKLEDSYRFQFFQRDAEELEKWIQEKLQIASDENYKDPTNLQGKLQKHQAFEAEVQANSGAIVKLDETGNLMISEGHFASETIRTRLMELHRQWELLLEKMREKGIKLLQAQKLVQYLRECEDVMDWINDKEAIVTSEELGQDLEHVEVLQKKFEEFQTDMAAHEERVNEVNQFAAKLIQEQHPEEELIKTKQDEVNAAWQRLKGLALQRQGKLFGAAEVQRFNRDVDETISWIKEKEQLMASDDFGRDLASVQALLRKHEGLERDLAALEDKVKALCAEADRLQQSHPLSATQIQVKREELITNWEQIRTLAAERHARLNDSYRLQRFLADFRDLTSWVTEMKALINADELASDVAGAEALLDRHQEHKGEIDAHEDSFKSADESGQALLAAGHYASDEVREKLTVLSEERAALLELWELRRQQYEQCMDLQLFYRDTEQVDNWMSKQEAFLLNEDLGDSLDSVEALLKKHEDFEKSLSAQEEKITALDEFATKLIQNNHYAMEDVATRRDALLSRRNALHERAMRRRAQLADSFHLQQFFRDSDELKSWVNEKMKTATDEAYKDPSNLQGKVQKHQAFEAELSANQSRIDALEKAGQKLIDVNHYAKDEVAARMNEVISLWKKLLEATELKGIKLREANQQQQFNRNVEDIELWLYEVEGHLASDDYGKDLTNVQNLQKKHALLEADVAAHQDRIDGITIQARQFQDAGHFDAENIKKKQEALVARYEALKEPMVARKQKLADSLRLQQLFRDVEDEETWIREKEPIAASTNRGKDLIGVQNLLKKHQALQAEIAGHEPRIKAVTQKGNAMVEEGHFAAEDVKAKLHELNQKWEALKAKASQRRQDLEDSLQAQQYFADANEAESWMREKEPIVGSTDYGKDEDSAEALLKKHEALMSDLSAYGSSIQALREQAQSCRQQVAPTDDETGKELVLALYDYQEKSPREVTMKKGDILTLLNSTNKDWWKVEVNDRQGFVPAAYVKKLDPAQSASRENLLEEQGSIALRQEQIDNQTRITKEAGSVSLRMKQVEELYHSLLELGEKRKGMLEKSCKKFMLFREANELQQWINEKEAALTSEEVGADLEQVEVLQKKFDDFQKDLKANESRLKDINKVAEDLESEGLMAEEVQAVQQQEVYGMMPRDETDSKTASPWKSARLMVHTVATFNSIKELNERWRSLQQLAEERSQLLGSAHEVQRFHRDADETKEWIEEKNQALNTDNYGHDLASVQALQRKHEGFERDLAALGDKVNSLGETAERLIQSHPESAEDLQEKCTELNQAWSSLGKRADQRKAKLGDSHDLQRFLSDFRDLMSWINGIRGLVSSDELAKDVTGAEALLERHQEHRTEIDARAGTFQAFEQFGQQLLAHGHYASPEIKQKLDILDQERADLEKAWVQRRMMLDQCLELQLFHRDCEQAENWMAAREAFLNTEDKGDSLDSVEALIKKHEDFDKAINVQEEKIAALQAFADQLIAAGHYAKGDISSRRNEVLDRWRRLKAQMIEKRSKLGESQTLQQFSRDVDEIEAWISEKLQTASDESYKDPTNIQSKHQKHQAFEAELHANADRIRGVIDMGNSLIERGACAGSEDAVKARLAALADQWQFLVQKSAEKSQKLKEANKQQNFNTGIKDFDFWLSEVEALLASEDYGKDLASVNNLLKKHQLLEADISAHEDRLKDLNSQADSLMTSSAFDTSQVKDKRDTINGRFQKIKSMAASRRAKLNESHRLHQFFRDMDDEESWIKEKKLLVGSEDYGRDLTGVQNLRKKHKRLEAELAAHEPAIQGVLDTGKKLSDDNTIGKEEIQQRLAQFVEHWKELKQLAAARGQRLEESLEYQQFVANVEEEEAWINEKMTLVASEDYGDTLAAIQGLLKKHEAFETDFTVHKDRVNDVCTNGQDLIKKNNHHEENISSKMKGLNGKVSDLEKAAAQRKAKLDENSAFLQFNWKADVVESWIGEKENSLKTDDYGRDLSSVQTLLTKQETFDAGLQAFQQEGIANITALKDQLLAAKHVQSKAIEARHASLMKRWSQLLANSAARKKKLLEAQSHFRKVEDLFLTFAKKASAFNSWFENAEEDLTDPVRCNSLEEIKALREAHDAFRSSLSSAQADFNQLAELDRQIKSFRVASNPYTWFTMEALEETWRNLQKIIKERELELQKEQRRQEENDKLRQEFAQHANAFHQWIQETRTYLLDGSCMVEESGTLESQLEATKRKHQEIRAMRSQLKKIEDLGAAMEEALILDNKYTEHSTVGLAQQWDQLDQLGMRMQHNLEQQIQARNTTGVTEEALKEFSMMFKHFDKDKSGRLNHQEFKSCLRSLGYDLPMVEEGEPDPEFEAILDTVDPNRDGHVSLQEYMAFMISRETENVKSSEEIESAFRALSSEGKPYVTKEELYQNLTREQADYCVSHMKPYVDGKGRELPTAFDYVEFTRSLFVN
UniProt P35579, sequence (P35579 whole entry): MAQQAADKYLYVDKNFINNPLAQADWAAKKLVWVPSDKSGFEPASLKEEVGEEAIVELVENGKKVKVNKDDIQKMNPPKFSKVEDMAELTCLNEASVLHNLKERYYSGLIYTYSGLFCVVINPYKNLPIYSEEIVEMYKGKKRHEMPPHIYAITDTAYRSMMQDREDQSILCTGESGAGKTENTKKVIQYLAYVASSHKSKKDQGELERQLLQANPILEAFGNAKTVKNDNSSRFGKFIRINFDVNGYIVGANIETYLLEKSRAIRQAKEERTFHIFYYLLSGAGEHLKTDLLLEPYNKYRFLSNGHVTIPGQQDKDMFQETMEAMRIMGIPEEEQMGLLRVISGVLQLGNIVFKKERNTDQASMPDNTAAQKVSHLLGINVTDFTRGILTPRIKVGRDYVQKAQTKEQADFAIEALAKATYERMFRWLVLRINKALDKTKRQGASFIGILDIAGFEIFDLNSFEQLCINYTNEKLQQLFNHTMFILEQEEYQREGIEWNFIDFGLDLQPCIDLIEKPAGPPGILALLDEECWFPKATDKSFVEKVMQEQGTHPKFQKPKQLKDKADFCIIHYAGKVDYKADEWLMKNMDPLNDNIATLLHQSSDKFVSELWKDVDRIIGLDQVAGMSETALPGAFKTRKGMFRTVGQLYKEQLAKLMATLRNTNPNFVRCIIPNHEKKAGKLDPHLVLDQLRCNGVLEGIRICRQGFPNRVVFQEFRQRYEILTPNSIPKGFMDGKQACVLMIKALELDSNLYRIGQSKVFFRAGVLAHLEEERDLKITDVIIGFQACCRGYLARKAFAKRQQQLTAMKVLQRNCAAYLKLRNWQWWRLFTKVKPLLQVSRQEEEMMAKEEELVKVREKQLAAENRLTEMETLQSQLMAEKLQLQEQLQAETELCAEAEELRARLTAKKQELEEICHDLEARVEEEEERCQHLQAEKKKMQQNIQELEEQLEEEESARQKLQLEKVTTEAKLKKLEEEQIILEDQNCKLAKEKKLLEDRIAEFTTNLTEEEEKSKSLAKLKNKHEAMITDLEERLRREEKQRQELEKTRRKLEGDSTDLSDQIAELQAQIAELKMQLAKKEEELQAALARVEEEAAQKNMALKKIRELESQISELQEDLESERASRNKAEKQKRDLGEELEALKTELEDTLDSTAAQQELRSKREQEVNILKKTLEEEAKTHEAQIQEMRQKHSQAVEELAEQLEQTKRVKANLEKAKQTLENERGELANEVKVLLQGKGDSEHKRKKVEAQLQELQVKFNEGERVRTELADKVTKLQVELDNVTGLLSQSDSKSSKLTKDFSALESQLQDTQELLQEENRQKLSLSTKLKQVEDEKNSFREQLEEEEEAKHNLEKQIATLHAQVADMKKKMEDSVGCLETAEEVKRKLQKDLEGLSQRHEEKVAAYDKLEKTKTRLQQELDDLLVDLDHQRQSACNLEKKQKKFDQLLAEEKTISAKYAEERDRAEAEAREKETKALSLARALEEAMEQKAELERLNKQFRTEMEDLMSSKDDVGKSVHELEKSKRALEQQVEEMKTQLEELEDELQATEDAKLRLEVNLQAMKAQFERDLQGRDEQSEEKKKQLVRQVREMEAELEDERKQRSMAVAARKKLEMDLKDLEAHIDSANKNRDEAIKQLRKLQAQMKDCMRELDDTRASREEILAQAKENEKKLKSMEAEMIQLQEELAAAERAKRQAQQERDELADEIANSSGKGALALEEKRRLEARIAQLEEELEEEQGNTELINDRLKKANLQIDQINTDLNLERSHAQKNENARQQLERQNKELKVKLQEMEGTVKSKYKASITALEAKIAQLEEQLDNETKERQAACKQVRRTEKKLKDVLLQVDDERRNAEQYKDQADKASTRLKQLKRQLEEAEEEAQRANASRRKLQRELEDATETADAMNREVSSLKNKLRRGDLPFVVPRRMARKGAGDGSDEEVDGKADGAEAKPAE
UniProt P15311, sequence (P15311 whole entry): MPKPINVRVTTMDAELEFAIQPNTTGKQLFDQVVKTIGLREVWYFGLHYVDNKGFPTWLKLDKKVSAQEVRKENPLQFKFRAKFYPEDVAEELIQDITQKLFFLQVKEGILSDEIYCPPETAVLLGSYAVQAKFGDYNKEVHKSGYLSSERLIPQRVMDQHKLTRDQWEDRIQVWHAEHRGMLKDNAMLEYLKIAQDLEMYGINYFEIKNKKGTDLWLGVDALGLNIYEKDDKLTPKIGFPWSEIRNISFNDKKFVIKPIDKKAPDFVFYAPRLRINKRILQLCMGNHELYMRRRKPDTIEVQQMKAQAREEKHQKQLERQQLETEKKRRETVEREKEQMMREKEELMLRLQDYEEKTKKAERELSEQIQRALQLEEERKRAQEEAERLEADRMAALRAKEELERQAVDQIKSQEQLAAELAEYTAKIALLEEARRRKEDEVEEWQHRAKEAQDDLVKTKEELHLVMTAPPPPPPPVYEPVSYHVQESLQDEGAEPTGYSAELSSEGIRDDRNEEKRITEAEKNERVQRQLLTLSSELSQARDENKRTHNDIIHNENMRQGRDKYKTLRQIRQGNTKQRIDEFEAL
UniProt P18859, sequence (P18859 whole entry): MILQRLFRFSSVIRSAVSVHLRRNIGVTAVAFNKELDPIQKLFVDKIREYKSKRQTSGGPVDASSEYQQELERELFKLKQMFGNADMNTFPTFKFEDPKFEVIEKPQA

Target	lysine labeling ratio R10:1
CD109 (lysine site: K1291) (UniProt Q6YHK3)	2.41
ITGA1 (lysine site: K711) (UniProt P56199)	3.16
UniProt O95490 (lysine site: K494)	1.07 (active)
UniProt Q15149 (lysine site: K2142)	3.4
CDCP1 (lysine site: K71) (UniProt Q9H5V8)	2.07
CD58 (lysine site: K62) (UniProt P19256)	5.48
ITGA5 (lysine site: K965) (UniProt P08648)	0.705 (active)
EZR (lysine site: K162) (UniProt P15311)	0.7 (active)
SPTBN2 (lysine site: K1909) (UniProt O15020)	1.63 (active)
CSPG4 (lysine site: K465) (UniProt Q6UVK1)	1.56 (active)
SDC4 (lysine site: K114) (UniProt P31431)	3.81
EZR (lysine site: K523) (UniProt P15311)	1.87 (active)
UniProt P62899 (lysine site: K70)	12.9
SPTAN1 (lysine site: K441) (UniProt Q13813)	2.17
NECTIN3 (lysine site: K255) (UniProt Q9NQS3)	4.2
IGSF3 (lysine site: K279) (UniProt O75054)	2.5
MAP4 (lysine site: K959) (UniProt P27816)	3.23
ROR2 (lysine site: K113) (UniProt Q01974)	6.49
PCBP2 (lysine site: K309) (UniProt Q15366)	3.28
UniProt Q15149 (lysine site: K3849)	8.61

Target	lysine labeling ratio R10:1
PGK1 (lysine site: K361) (UniProt P00558)	3.45
UniProt Q99623 (lysine site: K200)	2.34
IGF1R (lysine site: K502) (UniProt P08069)	2.64
GALNT2 (lysine site: K111) (UniProt Q10471)	3.04
MARS (lysine site: K729) (UniProt P56192)	1.58 (active)
FZD5 (lysine site: K113) (UniProt Q13467)	1.57 (active)
SPTAN1 (lysine site: K1784) (UniProt Q13813)	1.22 (active)
CKAP4 (lysine site: K191) (UniProt Q07065)	2.86
FAT4 (lysine site: K4224) (UniProt Q6V0I7)	5.49
EDIL3 (lysine site: K263) (UniProt O43854)	2.69
ANKH (lysine site: K127) (UniProt Q9HCJ1)	0.684 (active)
MYH9 (lysine site: K910) (UniProt P35579)	4.64
ITGA6 (lysine site: K680) (UniProt P23229)	2.82
MYH9 (lysine site: K1828) (UniProt P35579)	2.77
CSE1L (lysine site: K17) (UniProt P55060)	1.76 (active)
UniProt P18859 (lysine site: K46)	4.7
PTBP1 (lysine site: K428) (UniProt P26599)	3.97
UniProt O60462 (lysine site: K499)	1.47 (active)
LDLR (lysine site: K518) (UniProt P01130)	1.72 (active)
UniProt P48060 (lysine site: K200)	3.31
